Results from PubChem BioAssay (NCATS).
Inconclusive results are not listed. The source made the active and inactive calls. Calls follow the shape of the dose curve; as a rule, active = well fitted curve in the direction sought with a large enough effect; inconclusive = small, poorly fitted or top-dose-only effect, or another doubt; inactive = no such curve, though single readings can be large; an effect the other way counts as inactive or inconclusive.

Assays:
[1] = Cellular Toxicity (caspase-3) Mesangial (AID 660); settings: mesangial cells, normalized: DMSO 0%, 100 µM tamoxifen 100%; at 91.7 µM (top of the series);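 also: combined caspase 3 and 7 activity read by Caspase-Glo luminescence; cells exposed to compound for 16 h before the caspase read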
Procedure, shortened: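 Mesangial cells, 1000/well, 5 h settle at 37 °C; compound 16 h, 37 °C; Caspase-Glo 3/7 reagent 20 min RT; luminescence. Norm.: DMSO = 0%, tamoxifen 100 uM = 100%. AC50, Hill fit.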

[2] = Cellular Toxicity (caspase-3) SK-N-SH (AID 661);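 also: 0% = DMSO basal and 100% = 10 µM staurosporine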
Procedure, shortened: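 Human neuroblastoma SK-N-SH, 1500 cells/well, 5 hr pre-incubation, then compound 16 hr, 37 °C. Caspase-Glo 3/7 reagent, 1 hr RT, luminescence. Norm. to DMSO/10 uM staurosporine; Hill-fit AC50.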

[3] = Cellular Toxicity (caspase-3) H-4-II-E (AID 663); settings: H-4-II-E rat hepatoma, scaled: DMSO 0%, 100 µM tamoxifen 100%; at 92.2 µM (top of the series);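 also: cells exposed to compound for 16 hr before readout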
Procedure, shortened: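 Apoptosis induction is scored as increased luminescence from caspase 3/7 substrate cleavage in rat hepatoma H-4-II-E cells exposed to compound for 16 hr. Activity is scaled between DMSO and 100 uM tamoxifen.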

[4] = Cellular Toxicity (caspase-3) Hek293 (AID 664); settings: HEK293 caspase-3 activation, DMSO = 0%, 100 µM tamoxifen = 100%; at 92.2 µM (top of the series);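 also: cells exposed to compound for 16 h at 37 °C before readout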
Procedure, shortened: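 Cells plated, 5 hr at 37 °C; compounds added; 16 hr at 37 °C; Caspase-Glo 3/7 reagent, 20 min RT; luminescence read. Activation expressed relative to DMSO and 100 uM tamoxifen, AC50 by Hill model.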

[5] = Cellular Toxicity (caspase-3) NIH 3T3 (AID 666);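 also: 0% = DMSO basal and 100% = 100 µM tamoxifen stimulation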
Procedure, shortened: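 Luminescence from aminoluciferin released by caspase-3/7 cleavage of a peptide substrate served as read-out. Mouse fibroblast NIH 3T3 cells were exposed to compounds over a concentration range for 16 hours, and AC50 values came from standard Hill modelling.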

[6] = Cellular Toxicity (caspase-3) Renal Proximal Tubule (AID 667); settings: Potency: caspase-3 activation;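 also: cells exposed to compound for 16 hours at 37 °C before detection; 0% = DMSO basal and 100% = 10 µM staurosporine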
Procedure, shortened: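 Luminescent caspase 3/7 signal from peptide-aminoluciferin cleavage measures apoptosis in freshly isolated rat kidney proximal tubule cells after 16 h compound exposure. Concentration-response data are normalized to DMSO and 10 uM staurosporine, and AC50 values come from Hill equation fits.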

[7] = Cell Viability - LYMP2-001 (AID 921);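 also: cells exposed to compound for 24 h at 37 °C; nearly all actives have a fitted effect of over 70% in size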; also: potency is read from the fitted curve at half-maximal effect
Procedure, shortened: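 CellTiter-Glo luminescence (intracellular ATP) after 24 hr compound exposure at 37 C, 2500 lymphoblastoid cells/well in complete medium. AC50 fitted with standard Hill equation; tetraoctylammonium bromide positive control.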

[8] = molecular target: Cytochrome P450 3A4 (Homo sapiens) (UniProt P08684); assay: qHTS Assay for Inhibitors and Substrates of Cytochrome P450 3A4 (AID 884); also: % is scaled to controls: 0 for no effect and ±100 for the full control effect; nearly all actives have a fitted effect of over 50% in size
Cytochrome P450 3A4 (Homo sapiens), sequence (P08684 whole entry, looked up): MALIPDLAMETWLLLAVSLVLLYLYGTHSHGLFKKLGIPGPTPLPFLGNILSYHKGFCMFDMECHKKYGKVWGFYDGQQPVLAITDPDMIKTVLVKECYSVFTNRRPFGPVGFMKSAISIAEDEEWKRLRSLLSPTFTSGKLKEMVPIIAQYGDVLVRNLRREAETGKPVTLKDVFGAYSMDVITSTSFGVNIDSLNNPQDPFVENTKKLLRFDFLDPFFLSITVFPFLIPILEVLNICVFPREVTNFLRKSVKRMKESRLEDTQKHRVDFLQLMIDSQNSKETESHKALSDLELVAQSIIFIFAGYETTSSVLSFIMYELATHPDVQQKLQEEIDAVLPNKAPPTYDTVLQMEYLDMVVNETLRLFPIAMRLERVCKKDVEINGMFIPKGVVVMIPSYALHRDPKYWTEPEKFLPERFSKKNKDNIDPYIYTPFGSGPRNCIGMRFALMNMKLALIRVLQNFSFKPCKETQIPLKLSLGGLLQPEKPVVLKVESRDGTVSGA
Procedure, shortened: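 20 nM human CYP3A4 with 25 uM Luciferin-PPXE (at KM) in 200 mM KPO4, preincubated 10 min with compound; NADPH regeneration started a 60 min RT reaction. Luciferin detected by luminescence, normalized to 57 uM ketoconazole as full inhibition.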

[9] = Cellular Toxicity (caspase-3) N2a (AID 665);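 also: compound exposure lasted 16 h at 37 °C before readout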
Procedure, shortened: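 N2a cells, 1500/well, 5 h settle at 37 °C; cpd 16 h, 37 °C; Caspase-Glo 3/7, 1 h RT; luminescence. Norm: DMSO = 0, 10 uM staurosporine = 100%. AC50, Hill fit.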

[10] = molecular target: Cytochrome P450 3A4 (Homo sapiens) (UniProt P08684); assay: qHTS Assay for Activators of Cytochrome P450 3A4 (AID 885); also: nearly all actives have a fitted effect of over 65% in size
Procedure, shortened: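 Quantitative HTS format: compounds preincubated with 20nM human CYP3A4 and Luciferin-PPXE substrate at KM, reaction started by NADPH regeneration, stopped after 60 min, luciferase luminescence read 20 min later.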

O=P(O)(OCc1ccccc1)OCc1ccccc1
inactive: caspase-3 activation [1] -0.354% | outcome [2] | caspase-3 activation [3] 1.06% | caspase-3 activation [4] -1.18% | outcome [5] | Potency [6] | Potency [7]

O=[N+]([O-])c1cc(C(F)(F)F)ccc1Cl
inactive: caspase-3 activation [1] -0.64% | outcome [2] | caspase-3 activation [3] 0.0893% | caspase-3 activation [4] -0.647% | outcome [5] | Potency [6] | Potency [8]

Cc1cccc([N+](=O)[O-])c1C(=O)O
inactive: caspase-3 activation [1] -0.481% | outcome [2] | caspase-3 activation [3] 1.44% | caspase-3 activation [4] 2.11% | outcome [5] | Potency [6] | Potency [8] | Potency [7]

CO[Si](CCCNCCC[Si](OC)(OC)OC)(OC)OC
inactive: caspase-3 activation [1] 0.876% | outcome [2] | caspase-3 activation [3] 0.962% | caspase-3 activation [4] -1.43% | outcome [5] | Potency [6] | Potency [8] | Potency [7]

O=C1CCCCC1
inactive: caspase-3 activation [1] 1.1% | outcome [2] | caspase-3 activation [3] 0.476% | caspase-3 activation [4] 0.988% | outcome [5] | Potency [6] | Potency [7]

N#CCc1ccccc1[N+](=O)[O-]
inactive: caspase-3 activation [1] -0.803% | outcome [2] | caspase-3 activation [3] 1.83% | outcome [9] | outcome [5] | Potency [6] | Potency [8] | Potency [7]

Cc1cc(C)cc(O)c1
inactive: caspase-3 activation [1] -0.0828% | outcome [2] | caspase-3 activation [3] -0.413% | caspase-3 activation [4] 0.338% | outcome [5] | Potency [6] | Potency [8] | Potency [7]

Cc1c(N)cccc1N
inactive: caspase-3 activation [1] -0.29% | outcome [2] | caspase-3 activation [3] 0.28% | caspase-3 activation [4] 0.0499% | outcome [5] | Potency [6] | Potency [7]

CN(C)CCCCl
inactive: caspase-3 activation [1] -0.558% | outcome [2] | caspase-3 activation [3] 0.431% | caspase-3 activation [4] -0.527% | outcome [5] | Potency [6] | Potency [8]

CCC(C)(C)OC
inactive: caspase-3 activation [1] -0.415% | outcome [2] | caspase-3 activation [3] 0.321% | caspase-3 activation [4] -1.93% | Potency [6] | Potency [7]

CC=C(Cl)Cl
inactive: caspase-3 activation [1] -0.275% | outcome [2] | caspase-3 activation [3] 0.108% | caspase-3 activation [4] 0.136% | outcome [5] | Potency [6] | Potency [8]

CC(N)CN (stereo not drawn)
inactive: caspase-3 activation [1] 2.7% | outcome [2] | caspase-3 activation [3] 0.364% | caspase-3 activation [4] 3.47% | outcome [5] | Potency [6] | Potency [8]

CCCCC/C=C/C=C/C=O
active: caspase-3 activation [4] 163% | Potency [7] 50.1 µM
inactive: caspase-3 activation [1] 0.621% | outcome [2] | outcome [9] | outcome [5] | Potency [6]

CC(C)CCOC(=O)/C=C/c1ccccc1
inactive: caspase-3 activation [1] 0.297% | outcome [2] | caspase-3 activation [3] 1.34% | caspase-3 activation [4] 1.37% | Potency [6] | Potency [8] | Potency [7]

O=C(Cl)c1c(Cl)cccc1Cl
inactive: caspase-3 activation [1] -0.17% | outcome [2] | caspase-3 activation [3] 0.0127% | caspase-3 activation [4] 0.529% | outcome [5] | Potency [6] | Potency [7]

CC/C(C)=N/O
inactive: caspase-3 activation [1] 0.891% | outcome [2] | caspase-3 activation [3] -0.877% | caspase-3 activation [4] 1.42% | Potency [6] | Potency [7]

O=C(O)CN(CC(=O)O)CC(=O)O
inactive: caspase-3 activation [1] 1.04% | outcome [2] | caspase-3 activation [3] 2.27% | caspase-3 activation [4] 0.365% | Potency [6] | Potency [8] | Potency [7]

O=C1OC(=O)c2c(Br)c(Br)c(Br)c(Br)c21
inactive: caspase-3 activation [1] 0.186% | outcome [2] | caspase-3 activation [3] 0.557% | caspase-3 activation [4] 1.35% | outcome [5] | Potency [6] | Potency [8]

CC(=O)OC(C)=O
inactive: caspase-3 activation [1] 0.184% | outcome [2] | caspase-3 activation [3] -0.382% | caspase-3 activation [4] -0.384% | outcome [5] | Potency [6] | Potency [8] | Potency [7]

C/C(C=O)=C/c1ccccc1
inactive: caspase-3 activation [1] -0.174% | caspase-3 activation [3] -1.36% | caspase-3 activation [4] 0.188% | outcome [9] | outcome [5] | Potency [6] | Potency [8]

CCNc1ccccc1
inactive: caspase-3 activation [1] -0.0326% | outcome [2] | caspase-3 activation [3] -0.349% | caspase-3 activation [4] -0.687% | outcome [5] | Potency [6] | Potency [8] | Potency [7]

O=[N+]([O-])c1ccccc1CCO
inactive: caspase-3 activation [1] -1.29% | outcome [2] | caspase-3 activation [3] 1.12% | caspase-3 activation [4] -0.925% | outcome [5] | Potency [6] | Potency [8] | Potency [7]

Nc1ccc(Cl)cc1[N+](=O)[O-]
inactive: caspase-3 activation [1] 0.0963% | outcome [2] | caspase-3 activation [3] -0.0414% | caspase-3 activation [4] 1.61% | outcome [5] | Potency [6] | Potency [8] | Potency [7]

CNc1ccc([N+](=O)[O-])cc1
inactive: caspase-3 activation [1] 0.0307% | outcome [2] | caspase-3 activation [3] 0.918% | caspase-3 activation [4] -2.51% | outcome [5] | Potency [6] | Potency [8] | Potency [7]

CCCCCNCCCCC
inactive: caspase-3 activation [1] 0.424% | outcome [2] | caspase-3 activation [3] 0.00908% | caspase-3 activation [4] 1.85% | Potency [6] | Potency [8] | Potency [7]

C=Cc1ccccc1C=C
inactive: caspase-3 activation [1] 0.384% | outcome [2] | caspase-3 activation [3] 0.884% | caspase-3 activation [4] 1.48% | outcome [5] | Potency [6] | Potency [8]

S=C([S-])NCCNC(=S)[S-].[Zn+2]
inactive: caspase-3 activation [1] -0.549% | outcome [2] | caspase-3 activation [3] -1.93% | caspase-3 activation [4] 3% | outcome [5] | Potency [6] | outcome [10] | Potency [7]

C=C(C)C1CC=C(C)C(OC(C)=O)C1 (stereo not drawn)
inactive: caspase-3 activation [1] -0.114% | outcome [2] | caspase-3 activation [3] 2.65% | caspase-3 activation [4] 1.35% | outcome [5] | Potency [6] | Potency [8] | Potency [7]

CC(=O)CCc1ccccc1
inactive: caspase-3 activation [1] -0.0155% | outcome [2] | caspase-3 activation [4] 0.352% | outcome [9] | outcome [5] | Potency [6] | Potency [7]

Oc1c(Cl)ccc(Cl)c1Cl
inactive: caspase-3 activation [1] 0.532% | outcome [2] | caspase-3 activation [3] 0.28% | caspase-3 activation [4] 4.28% | outcome [5] | Potency [6] | Potency [8] | Potency [7]

Cc1cc(C)cc([N+](=O)[O-])c1
inactive: caspase-3 activation [1] -0.822% | outcome [2] | caspase-3 activation [3] 0.227% | caspase-3 activation [4] 0.15% | Potency [6] | Potency [8] | Potency [7]

Cc1ccc2oc(=O)ccc2c1
inactive: caspase-3 activation [1] -0.888% | outcome [2] | caspase-3 activation [3] 1.34% | caspase-3 activation [4] -2.33% | outcome [5] | Potency [6] | Potency [8] | Potency [7]

CC1(N)CCC(C(C)(C)N)CC1 (stereo not drawn)
inactive: caspase-3 activation [1] -0.66% | outcome [2] | caspase-3 activation [3] 0.688% | caspase-3 activation [4] -1.41% | outcome [5] | Potency [6] | Potency [7]

CCCCOCCOCCSC#N
inactive: caspase-3 activation [1] -0.616% | outcome [2] | caspase-3 activation [3] 0.183% | caspase-3 activation [4] -2.09% | outcome [5] | Potency [6] | Potency [8] | Potency [7]

FC(F)(F)c1cccc(Cl)c1
inactive: caspase-3 activation [1] -0.53% | outcome [2] | caspase-3 activation [3] 0.296% | caspase-3 activation [4] 0.768% | outcome [5] | Potency [6] | Potency [8] | Potency [7]
